Growth data for 15 molecules are collected here from PubChem BioAssay (NCI).

Some test systems named below: NCI-H23 lung; NCI-H226 lung; NCI-H322M lung; HOP-62 NSCLC; NCI-H460 lung; HOP-92 NSCLC; A549/ATCC NSCLC; 786-0 renal; COLO 205 colon; NCI-H522 lung.
Common to all, as to assay: NCI-60 one-dose screen, 48 h (100 = growth as untreated, 0 = no growth, -100 = all killed)
Conditions in all cases: 10 µM unless noted

The structures appear in SMILES notation. About 83,000 compounds went through this panel and 20% of them were active in at least one assay; those are over-represented in the sample as a whole.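 The test compound was applied at a single concentration to cells in 96-well plates for 48 hours, and percent growth was recorded.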 Unmarked numbers belong to inactive results. Calls of active or inactive are those of the source. Rule for the calls: active = growth percent below 10; inactive = the rest.

Regarding `O=C(O)c1ccc(-n2cc(CNc3ccc(C(F)(F)F)cc3)c(-c3ccccc3)n2)cc1`, the growth was 91.6% in the assay on NCI-H23 lung; 104% with NCI-H226 lung; 101% with NCI-H322M lung; 90.5% in the assay with HOP-62 NSCLC; 94.3% with NCI-H460 lung; 83.8% in the assay with HOP-92 NSCLC. Further, the results for the growth with A549/ATCC NSCLC, in the assay with 786-0 renal and with COLO 205 colon were 72.5%, 99.1% and 107%, respectively.

Take `COc1ccc(-c2nnc(COc3ccc(NC(=O)Nc4ccc(Cl)c(C(F)(F)F)c4)cc3F)o2)cc1`: the growth is -20.2% (active) in the assay with NCI-H23 lung; 33.5% in the assay on NCI-H226 lung; 33% in the assay on NCI-H322M lung; 36.4% in the assay on HOP-62 NSCLC; -25.4% (active) with NCI-H460 lung; -13.4% (active) with HOP-92 NSCLC. Further, the growth in the assay on A549/ATCC NSCLC was 11.1%; with 786-0 renal, 24.7%; in the assay on COLO 205 colon it was -7.23% (active).

In the case of `CC(=O)Oc1cccc(OC(C)=O)c1OC(C)=O`, the growth in the assay on NCI-H23 lung is 111%; in the assay on NCI-H226 lung it was 97.8%; in the assay with NCI-H322M lung it was 99.7%; in the assay on HOP-62 NSCLC it was 92.1%; with NCI-H460 lung it was 110%; in the assay on HOP-92 NSCLC, 106%. The growth in the assay on A549/ATCC NSCLC is 72.6%; with 786-0 renal, 97.7%; in the assay with COLO 205 colon it was 107%.

For the molecule `COc1ccc2c(c1)C(C)Cc1c(N(C)C)ncnc1N2C` (centres undefined), the growth with NCI-H23 lung was 52.7%; with NCI-H226 lung, 81.6%; in the assay with NCI-H322M lung it was 53.9%; in the assay on HOP-62 NSCLC, 35.5%; in the assay with NCI-H460 lung it was 16.1%; in the assay with HOP-92 NSCLC it was 50.5%. The growth in the assay with A549/ATCC NSCLC is 50.5%; in the assay on 786-0 renal, 33%; in the assay on COLO 205 colon, 15.8%.

Consider `COc1cc(OC)c(C(=O)/C=C/c2ccc(C(F)(F)F)cc2)c(OC)c1`, for which the growth with NCI-H23 lung is 42.3%; in the assay on NCI-H226 lung it was 64.7%; in the assay on NCI-H322M lung, 62%; in the assay with HOP-62 NSCLC it was 55.1%; in the assay with NCI-H460 lung it was 23.1%; in the assay with HOP-92 NSCLC it was 96.8%. Further, the growth in the assay on A549/ATCC NSCLC was 53.5%; in the assay on 786-0 renal, 45.4%; in the assay with COLO 205 colon, 86.9%.

For the molecule `CC(=O)OC[Si](C)(C)c1ccccc1`, the growth was 112% in the assay with NCI-H23 lung; 95.9% with NCI-H226 lung; 110% with HOP-62 NSCLC; 103% in the assay on NCI-H460 lung; 92.1% in the assay on HOP-92 NSCLC; 103% in the assay with NCI-H522 lung. Further, the growth in the assay on A549/ATCC NSCLC is 95.8%; in the assay with 786-0 renal, 96.9%; with COLO 205 colon it was 117%.

`COc1cc(CNC(=O)CSc2nc3ccccc3c(=O)n2Cc2cc(OC)c(OC)c(OC)c2)cc(OC)c1OC`: the growth in the assay on NCI-H23 lung is 105%; in the assay on NCI-H226 lung, 94.5%; with HOP-62 NSCLC it was 94%; with NCI-H460 lung, 108%; in the assay on HOP-92 NSCLC, 106%; in the assay with NCI-H522 lung, 81.2%. In addition, the growth in the assay with A549/ATCC NSCLC was 97%; in the assay on 786-0 renal it was 101%; with COLO 205 colon, 105%.

On to `COc1ccc(OC)c(C(=O)c2oc3ccc(Br)cc3c2N)c1`, for which the growth in the assay with NCI-H23 lung is 24.7%; in the assay on NCI-H226 lung, 55.9%; in the assay with HOP-62 NSCLC, 33.6%; with NCI-H460 lung, 8.36% (active); in the assay with HOP-92 NSCLC it was 4.96% (active); in the assay on NCI-H522 lung, -2.14% (active). Besides, the growth with A549/ATCC NSCLC was 12.2%; in the assay on 786-0 renal it was 38%; in the assay with COLO 205 colon it was -16.1% (active).

In the case of `O=C(/C=C/CN1CCCCC1)Nc1cc2c(Nc3ccc(F)c(Cl)c3F)ncnc2cc1OCCOC(F)F`, the growth in the assay with NCI-H23 lung was 26.3%; in the assay on NCI-H226 lung, 28.6%; in the assay on HOP-62 NSCLC it was 20.6%; in the assay with NCI-H460 lung, 21.7%; with HOP-92 NSCLC, -39.2% (active); in the assay with NCI-H522 lung, -32% (active). The figures for the growth in the assay with A549/ATCC NSCLC, in the assay with 786-0 renal and in the assay with COLO 205 colon were 18.2%, 10.7% and 24.8%, respectively.

Consider `CCOC(=O)c1ccccc1NC(c1ccccc1)c1ccc2cccnc2c1O` (centres undefined), for which the growth in the assay on NCI-H23 lung is 30.3%; with NCI-H226 lung, 7.15% (active); in the assay on HOP-62 NSCLC it was 16.4%; in the assay on NCI-H460 lung it was 6.16% (active); in the assay on HOP-92 NSCLC it was 16.5%; in the assay on NCI-H522 lung, -1.69% (active). The growth in the assay on A549/ATCC NSCLC was 21.6%; with 786-0 renal, 1.44% (active); in the assay on COLO 205 colon, 16.3%.

For `CC1=CNNc2c3ncnc-3ncn21`, the growth is 98% with NCI-H23 lung; 99.7% in the assay on NCI-H226 lung; 95.4% with HOP-62 NSCLC; 108% in the assay on NCI-H460 lung; 94.7% in the assay with HOP-92 NSCLC; 96.6% in the assay on NCI-H522 lung. Also, the results for the growth in the assay on A549/ATCC NSCLC, in the assay with 786-0 renal and in the assay on COLO 205 colon were 100%, 102% and 106%, respectively.

Turning to `O=S(=O)(NCCNc1cc(-c2cn(-c3ccccc3)nc2-c2ccccc2)ccn1)c1ccc(F)cc1`, the growth with NCI-H23 lung was 81.6%; with NCI-H226 lung, 77.7%; with HOP-62 NSCLC it was 98.8%; with NCI-H460 lung it was 91.7%; in the assay on HOP-92 NSCLC, 40.7%; with NCI-H522 lung, 82.9%. The growth was 77.6% with A549/ATCC NSCLC, 81.5% in the assay with 786-0 renal and 98.8% with COLO 205 colon.

`CCN(CC)c1cc(/C=C/c2ccc(OC)c(OC)c2)nc2cc(F)c(F)cc12`: the growth with NCI-H23 lung is -2.87% (active); in the assay with NCI-H226 lung, 24.6%; with HOP-62 NSCLC, -78.8% (active); in the assay on NCI-H460 lung it was 84.9%; in the assay with HOP-92 NSCLC, -53.2% (active); in the assay with NCI-H522 lung it was 33.9%. Moreover, the growth with A549/ATCC NSCLC is 64.8%; with 786-0 renal, -18.7% (active); in the assay with COLO 205 colon it was 105%.

As to `CC(=O)Nc1ccc(S(=O)(=O)NC(CCC(=O)Nc2ccc(Cl)cc2)C(=O)O)cc1` (centres undefined), the growth with NCI-H23 lung is 97.3%; in the assay on NCI-H226 lung it was 96.8%; with HOP-62 NSCLC it was 92.2%; in the assay with NCI-H460 lung it was 105%; with HOP-92 NSCLC, 113%; with NCI-H522 lung, 97.1%. The growth in the assay with A549/ATCC NSCLC is 93.8%; with 786-0 renal, 107%; in the assay on COLO 205 colon it was 97.8%.

With `CC(C)C(C(=O)CCN(C)C)c1ccc(Cl)cc1` (centres undefined), the growth is 103% in the assay with NCI-H23 lung; 94.9% with NCI-H226 lung; 98.4% in the assay with HOP-62 NSCLC; 104% in the assay with NCI-H460 lung; 96.8% in the assay on HOP-92 NSCLC; 74.2% in the assay on NCI-H522 lung. Further, the growth in the assay on A549/ATCC NSCLC was 61.6%; with 786-0 renal it was 102%.
